Hits are enriched below; roughly 3.8% of the tested compounds scored in any of these assays.
esBAF inh = blocks esBAF chromatin remodeling in mouse ES cells; Bmi1-luciferase knock-in reporter, 24 h; 100% = twice the neutral-well signal; 2% of 350,000 active; reporter increase, % at 12.5 µM; in the data active means activation above about 40%; inconclusive means no clear call, values can overlap the other calls;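 further: 0% = median of the plate's neutral control wells and 100% = double that signal; a rise in the Bmi1 reporter signal indicates esBAF inhibition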
Wnt act = activates Wnt/beta-catenin signaling in a reporter cell assay; 1.2% of 300,000 active; activation, % at 9.35 µM; activator, plate reader; in the data active means activation above about 30%, passing the limit was not always enough; inconclusive means no clear call, values can overlap the other calls;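 further: 0% = neutral control wells and 100% = positive control wells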
HSF1 activator = increases HSF-1 driven luciferase reporter signal. NIH3T3-HGL HSF-1 luciferase reporter, MG132, 8 h; 100% = twice DMSO control signal. activation, % at 9 µM. 1.7% of 300,000 active;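 active means mean replicate activation of at least 50% with a set share of replicates each reaching 50%; inconclusive means only one of those two conditions met; inactive means mean below 50% and too few replicates reaching it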;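 further: 0% = median of the neutral control wells and 100% = twice that signal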
HSF1 inhib = HSF1 inhibition | NIH3T3-HGL HSE-luciferase, MG132-induced, luminescence 8 h; active compounds read low | activity change, negative = inhibition, % at 7.5 µM (by protocol) | 0.77% of 300,000 active;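 active means more than half of replicate wells show activity change below -50%, luminescence cut by over half; inconclusive means some wells, but at most half, below -50%; inactive means no replicate well below -50%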;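 further: luciferase reports HSF-1 transcriptional activity via heat shock element; 0% = median of DMSO wells and -100% = zero luminescence signal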
MITF act = MITF TRPM1 promoter activation in melanoma cells. SK-MEL-5 TRPM1-promoter luciferase, 24 h; % of positive control, neutral wells = 0. activation, % at 12.5 µM. 0.75% of 300,000 active;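 active means mean activation of at least 80% with every replicate also reaching 80%; inconclusive means mean reaches 80% but some replicate falls short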;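 further: 0% = neutral control wells and 100% = parthenolide positive control wells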
An asterisk follows results filed as active; ? = inconclusive; / = no result given.

SMILES | esBAF inh | Wnt act | HSF1 activator | HSF1 inhib | MITF act
CCN(CC)c1ccc(-c2nc3cnccc3n2C)cc1 | 39.7 | / | 23.8 | 11.3 | 85.4*
COc1cccc(-c2nnc(-c3ccc(C(F)(F)F)cc3)o2)c1OC | 53.2* | / | 21.6 | 18.4 | /
CC=Cc1ccc2n(c1=O)C[C@H]1[C@H](CO)[C@@H](C(=O)NCC3CC3)N(Cc3ccncc3)[C@@H]21 (mixture of isomers) | -2.9 | / | / | / | /
CC(C)c1nnc(NC(=O)c2cccc(NC(=O)C(F)(F)F)c2)s1 | / | 35.4* | 3.4 | -0.8 | 49.6
O=C(N/N=C/c1c[nH]c2ccccc12)c1cccs1 | / | 42.6* | 34.0 | 52.1 | /
COc1cccc2cc(-c3nnc(-c4ccccc4)o3)c(=O)oc12 | -71.2 | 29.6 | -53.9 | -57.4* | -9.3
COc1ccccc1C#Cc1ccc([C@H]2[C@@H](CO)N3CCCCN(CCC(F)(F)F)C[C@H]23)cc1 | -0.2 | / | / | / | /
COc1ccc(/C(N)=N/OC(=O)c2cccs2)cc1OC | / | 7.8 | 48.1 | 26.0 | 84.4*
Cc1noc(C)c1NC(=O)N(C)C[C@H]1Oc2ccc(NC(=O)Nc3ccc(F)cc3)cc2CC(=O)N([C@@H](C)CO)C[C@H]1C | -0.8 | / | / | / | /
COCCNC(=O)C[C@H]1C[C@@H]2c3cc(NC(=O)C4CCC4)ccc3O[C@@H]2[C@H](CO)O1 | -7.9 | / | / | / | /
CC(=O)NCC1(O)CCCC(C)C1 (stereo not drawn) | / | 40.8* | 8.3 | -4.6 | 0.9
Oc1ccccc1Cc1c(O)ccc2ccccc12 | 5.7 | -3.2 | 100.9* | 64.4 | -6.2
NC(=O)c1cc(-c2csc(NCCc3ccccc3)n2)ccc1O | 5.7 | 3.1 | -8.1 | -5.6 | 18.2
O=C(Nc1ccccn1)c1csc2c1CCCC2 | / | 17.3 | 52.7* | 43.5 | 37.6
COc1ccc(-c2csc(-n3ncc(-c4cccs4)c3N)n2)cc1 | 1.9 | / | 4.4 | 0.3 | 9.2
CC(=O)Nc1ccc(NC2=Nc3ccccc3N3C2=Nc2c(c(C)nn2-c2ccccc2)C3c2ccccc2)cc1 (stereo not drawn) | / | 14.3 | 1.6 | -7.5 | -78.5
Cc1ccc(CSc2nnc(-c3cccc4ccccc34)o2)cc1 | -3.0 | -0.3 | / | / | -15.9
O=C(N/N=C/c1c[nH]c2ccccc12)c1ccccc1 | 30.2 | 5.7 | 20.2 | 7.2 | /
CC(C)CCc1c(O)nc(SCC(=O)N2CCCCCC2)[nH]c1=O | -2.2 | -2.6 | -78.5 | -74.0* | 7.5
O=C(OC1CCCCC1)c1cc2ccccc2oc1=O | 3.0 | 1.9 | 51.5* | 34.7 | ?
COc1cc2ccccc2cc1C(=O)Nc1nccs1 | 76.5* | ? | 7.1 | -7.5 | /
CCN(CC)c1ccc(NC(=O)c2c(OC)cccc2OC)c(C)c1 | -7.3 | 2.9 | 27.1 | 1.6 | /
CCSc1nnc(NC(=O)CSc2nc3c(cc2C#N)CCCC3)s1 | 11.3 | 28.1 | 13.9 | 17.1 | 78.6
O=c1cc(/C=C/c2ccccc2)oc2ccccc12 | 59.0* | / | 28.6 | 25.8 | 32.1
O=[N+]([O-])c1ccc2nc(N3CCCC3)sc2c1 | 79.0* | 14.3 | 37.8 | 11.6 | ?
SMILES | esBAF inh | Wnt act | HSF1 activator | HSF1 inhib | MITF act
COc1cccc(C(=O)Nc2ccc3c(C)cc(=O)oc3c2)c1 | 34.3 | 33.1* | 107.8* | 62.4 | 20.0
O=C(Nc1cc(-c2ccccc2)[nH]n1)c1ccc(Cl)cc1 | 59.0* | 40.1* | ? | 9.7 | /
CCc1nc2ccc(C(=O)N3CCN(c4ccc([N+](=O)[O-])cc4)CC3)cc2nc1CC | -2.8 | -5.2 | 60.0* | 24.5 | -13.0
O=C(Nc1ccccc1)C1=C[C@H](c2ccc(C(F)(F)F)cc2)C[C@H](OCCCCO)O1 | 34.3 | 10.3 | -22.5 | -12.3 | 42.0
COc1ccc(OC)c(-n2c(=O)c3ccccc3c3ccccc3c2=O)c1 | / | -0.9 | 59.3* | 22.1 | -10.2
O=C(NC12CC3CC(CC(C3)C1)C2)N1CCN(C(=O)C2CCCO2)CC1 (stereo not drawn) | -6.2 | -3.2 | -63.6 | -54.5* | 4.6
CC(=O)Nc1ccc(-c2cc3ccccc3o2)cc1 | 26.5 | 55.6* | -42.0 | -23.6 | /
CCC(=O)Nc1cc2nn(-c3ccccc3)nc2cc1Cl | 36.4 | 37.6* | 25.9 | 7.5 | 6.9
O=c1/c(=C\c2ccc(F)cc2)sc2n1CCCN=2 | / | 53.3* | ? | 12.0 | 73.1
Cc1cc(NC(C)c2ccccc2)n2ncc(-c3ccccc3)c2n1 (stereo not drawn) | 59.2* | 26.6 | 10.7 | 15.7 | 121.7*
CCCNC(=O)N(C)C[C@H]1Oc2ncc(-c3cccc(C#N)c3)cc2C(=O)N([C@H](C)CO)C[C@@H]1C | -0.2 | / | / | / | /
Cn1cc(CCNC(=O)CC2C(=O)NCCN2Cc2cccc(Oc3ccccc3)c2)cn1 (stereo not drawn) | / | -9.5 | -76.8 | -68.8* | 4.3
O=C(NCC1CCCO1)c1cccc(C(=O)NCC2CCCO2)c1 (stereo not drawn) | 11.8 | -0.2 | -2.1 | -3.4 | /
O=C1CCN(Cc2ccccc2)C=C1c1ccc(Cl)cc1 | 19.5 | -1.8 | / | / | 5.7
Cn1cnc(CCNC(=O)C[C@H]2CC[C@@H]3[C@H](COC[C@H](O)CN3C(=O)Nc3ccccc3)O2)c1 | 1.3 | / | / | / | /
COC(=O)c1ccccc1OCCCOc1ccc(C=O)cc1OC | 70.1* | / | -6.1 | -7.6 | 43.9
Cc1ccc(O)c(C(=O)c2cnc3c(c2)CN(CCC(C)C)C(=O)N3)c1 | 3.9 | -11.8 | 120.1* | 93.6 | /
Cc1cccc(NC(=O)Nc2ccc(C)c(C)c2)n1 | 48.0* | 35.0* | 46.0 | 13.5 | 32.1
Cc1ccc(OCCCn2c(CO)nc3ccccc32)cc1 | 34.1 | 0.3 | -14.8 | 4.1 | 28.6
O=[N+]([O-])c1ccc(N2CCCCCC2)c([N+](=O)[O-])c1 | 9.5 | 22.2 | 76.6* | 19.5 | /
COc1ccc(NC2=NCCCCC2)cc1 | -0.2 | 0.6 | -0.5 | -5.5 | 9.8
COc1ccc(/C=N/N2CCN(c3ccccc3OC)CC2)cc1Br | 37.9 | 7.0 | 16.7 | 5.6 | 38.3
O=c1c(-c2nc3ccccc3s2)cccn1Cc1ccc(Cl)c(Cl)c1 | / | -4.6 | 52.5* | 13.3 | /
O=C(C[C@H]1C[C@H]2c3cc(NC(=O)NC4CCCCC4)ccc3O[C@H]2[C@@H](CO)O1)NCc1ccccc1 | -1.1 | / | / | / | /
FC(F)(F)c1cc(-c2ccccc2)nc(N2CCCCCC2)n1 | 2.6 | -0.4 | 37.9 | 7.0 | /
Cc1noc(C)c1NC(=O)N(C)C[C@H]1OCCCC[C@H](C)Oc2ccc(NC(=O)CCC(F)(F)F)cc2C(=O)N([C@H](C)CO)C[C@@H]1C | -2.3 | / | / | / | /
CSc1ccc(/C=C/C(=O)c2ccc(O)cc2)cc1 | / | / | 60.2* | 58.2 | 93.9*
Cc1ccc(S(=O)(=O)NCCC(=O)N2CCN(S(=O)(=O)c3cccc(F)c3)CC2)cc1C | / | -0.2 | -1.5 | 1.9 | -4.6
COc1ccc(C2=NN(C(C#N)c3ccc(OC)c(OC)c3)C(c3ccccc3)C2)cc1 (stereo not drawn) | 50.6* | 61.0* | 90.2* | 32.0 | 62.1

Screening data: PubChem, Broad Institute
